Results as given in the supplement of paper PMC13380429.

These compounds were tested on Vero E6 infected with SARS-CoV-2 (assay: inhibition of SARS-CoV-2 cytopathic effect; higher = more antiviral protection, active = above 15). Conditions: 1 nM; 48 h.

| SMILES | inhibition of SARS-CoV-2 cytopathic effect |
| --- | --- |
| CN1C2C=C(c3sccc3Br)CC1CC2 (stereo not given) | 24.2% (active) |
| O=C(Cc1ccc(Cl)c(Cl)c1)N1CCCC[C@@H]1CN1CCCC1 | -0.96% (inactive) |
| CCOC(=O)N1CCC(=C2c3ccc(Cl)cc3CCc3cccnc32)CC1 [loratadine] | 1.77% (inactive) |
| NS(=O)(=O)c1ccc(-n2nc(C(F)(F)F)cc2-c2ccc(Cl)cc2)cc1 | 1.27% (inactive) |
| CC(C)OC(=O)C(C)(C)Oc1ccc(C(=O)c2ccc(Cl)cc2)cc1 [fenofibrate] | 4.02% (inactive) |
| COC(=O)C1=C(C)NC(C)=C([N+](=O)[O-])[C@@H]1c1ccccc1C(F)(F)F (racemic) | 2% (inactive) |
| Nc1cc(Cl)c(N=C2NCCN2)c(Cl)c1 [apraclonidine] | -2.77% (inactive) |
| N[C@@H](Cc1cc(-c2ccc(Cl)cc2Cl)cc(CP(=O)(O)O)c1O)C(=O)O | 0.73% (inactive) |
| COc1cc(N)c(Cl)cc1C(=O)OCCN1CCCCC1 | 2.34% (inactive) |
| O=C1C=C2C=C[C@@H]3C[C@@]2(O1)[C@H]1CCCCN31 [securinine] | 0.7% (inactive) |
| CN1CCN(CCCN2c3ccccc3Sc3ccc(Cl)cc32)CC1 [prochlorperazine] | -0.92% (inactive) |
| Nc1cccc2c(=O)[nH][nH]c(=O)c12 [monosodium-alpha-luminol] | -0.8% (inactive) |
| Cc1c(O)c(=O)n(-c2ccccc2)n1C [4-hydroxy-phenazone] | -1.11% (inactive) |
| CCn1cc(-c2cccc(C(F)(F)F)c2)c2sc(C(=N)NC3CCS(=O)(=O)CC3)cc2c1=O | 1.59% (inactive) |
| CC(C)(C)NCC(O)c1ccc(O)c(CO)c1 (stereo not given) [albuterol] | -4.08% (inactive) |
| C[C@H]1CC[C@H](n2c3cnccc3c3cnc(Nc4ccc5c(n4)CCN(C(=O)CO)C5)nc32)CC1 | -2.38% (inactive) |
| CC[C@H](C)C(=O)O[C@H]1C[C@@H](C)C=C2C=C[C@H](C)[C@H](CC[C@@H]3C[C@@H](O)CC(=O)O3)[C@H]21 [lovastatin] | -0.49% (inactive) |
| O=C(OCC(COC(=O)c1cccnc1)(COC(=O)c1cccnc1)COC(=O)c1cccnc1)c1cccnc1 [niceritrol] | -3.51% (inactive) |
| CN(C)CCC=C1c2ccccc2CCc2ccccc21 [amitriptyline] | -2.51% (inactive) |
| COc1cccc(OC)c1C(=O)N[C@@H]1C(=O)N2[C@@H]1SC(C)(C)[C@@H]2C(=O)O [methicillin] | -3.39% (inactive) |

| SMILES | inhibition of SARS-CoV-2 cytopathic effect |
| --- | --- |
| OC[C@H]1O[C@H](O[C@H]2O[C@H](CO)[C@@H](O)[C@H](O)[C@H]2O)[C@H](O)[C@@H](O)[C@@H]1O [cabaletta] | 1.34% (inactive) |
| CC/C(=C(/c1ccc(/C=C/C(=O)O)cc1)c1ccc2[nH]ncc2c1)c1ccc(F)cc1Cl | 4.17% (inactive) |
| O=C(NC1CCN(CCCCC2(C(=O)NCC(F)(F)F)c3ccccc3-c3ccccc32)CC1)c1ccccc1-c1ccc(C(F)(F)F)cc1 [lomitapide] | 0.13% (inactive) |
| COC(=O)N1CC[C@@H]2[C@H]1CCC[C@@]2(O)C#Cc1cccc(C)c1 [mavoglurant] | 0.66% (inactive) |
| Cc1ccc(C(=O)Nc2cccc(C(F)(F)F)c2)cc1Nc1nc(-c2cccnc2)nc2c1cnn2C | -0.06% (inactive) |
| CCCCOC(=O)c1cc2c(cn1)[nH]c1ccccc12 [beta-CCB] | -1.28% (inactive) |
| Cc1c(F)cc(C(=O)NC2CC2)cc1-c1ccc(C(=O)NCC(C)(C)C)cn1 [losmapimod] | 1.3% (inactive) |
| C[C@@H](CN)CC(=O)O [3-methyl-GABA] | 0.49% (inactive) |
| CC1=CC(=C(c2ccc(N)cc2)c2ccc(N)cc2)C=CC1=N [basic-fuchsin] | 0.76% (inactive) |
| C=C1CCN([C@H](C)[C@](O)(Cn2cncn2)c2ccc(F)cc2F)CC1 [efinaconazole] | -0.21% (inactive) |
| CCN(Cc1ccc(Cl)nc1)/C(=C/[N+](=O)[O-])NC [nitenpyram] | 0.79% (inactive) |
| O=c1[nH]c2ccccc2n1CCCN1CCN(C(c2ccccc2)c2ccccc2)CC1 [oxatomide] | -0.36% (inactive) |
| CCc1ccccc1OC[C@@H](O)CN[C@H]1CCCc2ccccc21 | -1.78% (inactive) |
| CCCC(=O)Nc1ncnc2c1ncn2[C@@H]1O[C@@H]2COP(=O)(O)O[C@H]2[C@H]1OC(=O)CCC [bucladesine] | -1.3% (inactive) |
| Sc1ncnc2nc[nH]c12 [mercaptopurine] | -0.65% (inactive) |
| CC(C)(C)NCC(O)c1cc(O)cc(O)c1 (stereo not given) | -2.09% (inactive) |
| Cc1cc(OCC(=O)O)cc(C)c1Cc1ccc(O)c(C(C)C)c1 [sobetirome] | 1.8% (inactive) |
| O=C(Nc1ccccc1F)N[C@H]1N=C(c2ccccc2)c2ccccc2NC1=O | 0.66% (inactive) |
| C[C@H](Cc1cc2c(c(C(N)=O)c1)N(CCCO)CC2)NCCOc1ccccc1OCC(F)(F)F [silodosin] | 3.7% (inactive) |
| Cn1cc(-c2ccc3nnc(C(F)(F)c4ccc5ncccc5c4)n3n2)cn1 | 0.45% (inactive) |
